# In PubChem BioAssay:
# “And” between values parts separate entries of the source, which are not always exact repeats. Equal values may be shown once. Results filed as inconclusive are left out. A structure can be active in one record and inactive in another. The source made the active and inactive calls. Unless noted, no rule for the calls is given here.
# Key:
# [1] = reducers of polyQ inclusions in PC12 cells, cell-based, NGF-treated PC12, GFPQ80 (AID 1614); conditions: PC12 NGF-treated GFP-polyQ80 inclusion reduction;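 also: lower means fewer inclusions and 0 means no inclusions at all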
# [2] = circadian clock period modulators, cell-based, LOPAC library, luminescence reporter (AID 2774); conditions: circadian reporter cells, at 7 µM, actives lie on both sides;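 also: values are relative to mean of DMSO wells on each plate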
# [3] = Cy5 fluorescence quenching or enhancement artefacts, artefact control for HCV NS3 helicase inhibitor project, biochemical, LOPAC1280 (AID 687037); conditions: Cy5-DNA-NS3h complex fluorescence interference counterscreen
# [4] = phospholipid biosynthesis inhibitors in animal cells, primary screen, cell-based, LOPAC library, screen 4 (AID 1347384); conditions: phospholipid biosynthesis inhibition screen, at 10 µM
# [5] = molecular target: ATP-dependent translocase ABCB1 (Homo sapiens) (UniProt P08183); assay: MDR1 (ABCB1) efflux transporter inhibition, cell-based (AID 377; in the data active = fluorescence slope change above about 50%); conditions: MDR1-expressing cells, fluorescent substrate accumulation slope; stronger effect = higher value; concentration not given here
# [6] = system: Neuropilin-2 / VEGF-C interaction (human); assay: inhibitors of NRP2–VEGF-C binding, biochemical, microplate binding format, z-score (AID 743281); conditions: microplate NRP2/VEGF-C binding assay; stronger effect = lower value
# [7] = system: Aerobactin synthetase IucA (Klebsiella pneumoniae); assay: IucA aerobactin synthetase inhibitors, biochemical, Tocris library, absorbance (AID 1345561); conditions: purified IucA enzyme assay, absorbance (OD) read-out; stronger effect = lower value;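 tested at 8 µM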;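 also: 100% = enzyme without compound and 0% = no enzyme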
# [8] = growth inhibition of DIPG glioma cells, dose response, cell-based, SU-DIPG-XVII, MIPE5.0, CellTiter-Glo, qHTS (AID 1347060; cut-off not given, nearly all actives have AC50 up to about 26 µM;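 as to AC50: cells exposed to compound for 48 hours before viability readout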); conditions: SU-DIPG-XVII viability, CellTiter-Glo ATP luminescence
# [9] = growth inhibition of DIPG glioma cells, dose response, cell-based, SU-DIPG-XIII, MIPE4.0, CellTiter-Glo, qHTS (AID 1347061; cut-off not given, nearly all actives have AC50 up to about 37 µM;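 also: cells exposed to compound for 48 hours before readout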); conditions: SU-DIPG-XIII viability, CellTiter-Glo ATP luminescence
# [10] = growth inhibition of DIPG glioma cells, dose response, cell-based, SU-DIPG-IV, MIPE4.0, CellTiter-Glo, qHTS (AID 1347063; cut-off not given, nearly all actives have AC50 up to about 30 µM;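 also: compound exposure lasted 48 hours before the viability readout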); conditions: SU-DIPG-IV viability, CellTiter-Glo ATP luminescence
# [11] = growth inhibition of DIPG glioma cells, dose response, cell-based, SU-DIPG-XIII, MIPE5.0, CellTiter-Glo, qHTS (AID 1347064; cut-off not given, nearly all actives have AC50 up to about 23 µM;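 as to AC50: cells exposed to compound for 48 hours before the viability read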); conditions: SU-DIPG-XIII viability, CellTiter-Glo ATP luminescence
# [12] = JHH-DIPG-1 glioma cell viability, MIPE5.0 library, CellTiter-Glo luminescence, qHTS (AID 1347067; cut-off not given, nearly all actives have AC50 up to about 26 µM;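 also: cells exposed to compound for 48 hours before readout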); conditions: JHH-DIPG-1 glioma viability, CellTiter-Glo ATP luminescence
# [13] = SU-DIPG-XXV glioma cell viability, MIPE5.0 library, qHTS (AID 1347068; cut-off not given, nearly all actives have IC50 up to about 30 µM;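 as to IC50: cells exposed to compound for 48 hours before viability readout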)
# [14] = growth inhibition of DIPG glioma cells, dose response, cell-based, JHH-DIPG-1, MIPE4.0, CellTiter-Glo, qHTS (AID 1347062; cut-off not given, nearly all actives have AC50 up to about 27 µM); conditions: JHH-DIPG-1 viability, CellTiter-Glo ATP luminescence
# [15] = SU-DIPG-VI glioma cell viability, MIPE4.0 library, CellTiter-Glo luminescence, qHTS (AID 1347066; cut-off not given, nearly all actives have AC50 up to about 30 µM;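 also: cells exposed to compound for 48 hours before readout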); conditions: CellTiter-Glo ATP luminescence
# [16] = viability loss in pontine glioma line – cell-based, SU-DIPG-XXV, MIPE5.0, CellTiter-Glo, qHTS, dose response (AID 1347065; cut-off not given, nearly all actives have AC50 up to about 26 µM;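 also: cells exposed to compound for 48 hours before ATP readout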); conditions: CellTiter-Glo ATP luminescence
# [17] = modifiers of HSF1 nuclear foci, imaging, Selleck Cancer Library (AID 1347162; in the data active = plate-normalised HSF1 focus index below about 0.46); conditions: human cells, at 10 µM; SSMD: measured here: HSF1 foci SSMD mean; cell count: measured here: cell number; plate-normalised HSF1 focus index: stronger effect = lower value
# [18] = LFS_MB_P medulloblastoma growth inhibition, cell-based, chromothripsis tumors, cisplatin or BGB combos (AID 1671449; in the data active = inhibition above about 80%;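 also: cells exposed for 96 hours; 0% = vehicle DMSO and 100% = killing by high DMSO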); conditions: LFS_MB_P medulloblastoma cells
# [19] = ICB984 medulloblastoma cell growth inhibition, synergistic combos for chromothripsis tumors, cisplatin or BGB combos (AID 1671451); conditions: ICB984 medulloblastoma cells, drug combinations, stronger effect = higher value;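 also: cells exposed for 96 hours before readout; 0% = vehicle DMSO and 100% = killing by high DMSO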
# ATP-dependent translocase ABCB1 (Homo sapiens), sequence (P08183 whole entry, looked up): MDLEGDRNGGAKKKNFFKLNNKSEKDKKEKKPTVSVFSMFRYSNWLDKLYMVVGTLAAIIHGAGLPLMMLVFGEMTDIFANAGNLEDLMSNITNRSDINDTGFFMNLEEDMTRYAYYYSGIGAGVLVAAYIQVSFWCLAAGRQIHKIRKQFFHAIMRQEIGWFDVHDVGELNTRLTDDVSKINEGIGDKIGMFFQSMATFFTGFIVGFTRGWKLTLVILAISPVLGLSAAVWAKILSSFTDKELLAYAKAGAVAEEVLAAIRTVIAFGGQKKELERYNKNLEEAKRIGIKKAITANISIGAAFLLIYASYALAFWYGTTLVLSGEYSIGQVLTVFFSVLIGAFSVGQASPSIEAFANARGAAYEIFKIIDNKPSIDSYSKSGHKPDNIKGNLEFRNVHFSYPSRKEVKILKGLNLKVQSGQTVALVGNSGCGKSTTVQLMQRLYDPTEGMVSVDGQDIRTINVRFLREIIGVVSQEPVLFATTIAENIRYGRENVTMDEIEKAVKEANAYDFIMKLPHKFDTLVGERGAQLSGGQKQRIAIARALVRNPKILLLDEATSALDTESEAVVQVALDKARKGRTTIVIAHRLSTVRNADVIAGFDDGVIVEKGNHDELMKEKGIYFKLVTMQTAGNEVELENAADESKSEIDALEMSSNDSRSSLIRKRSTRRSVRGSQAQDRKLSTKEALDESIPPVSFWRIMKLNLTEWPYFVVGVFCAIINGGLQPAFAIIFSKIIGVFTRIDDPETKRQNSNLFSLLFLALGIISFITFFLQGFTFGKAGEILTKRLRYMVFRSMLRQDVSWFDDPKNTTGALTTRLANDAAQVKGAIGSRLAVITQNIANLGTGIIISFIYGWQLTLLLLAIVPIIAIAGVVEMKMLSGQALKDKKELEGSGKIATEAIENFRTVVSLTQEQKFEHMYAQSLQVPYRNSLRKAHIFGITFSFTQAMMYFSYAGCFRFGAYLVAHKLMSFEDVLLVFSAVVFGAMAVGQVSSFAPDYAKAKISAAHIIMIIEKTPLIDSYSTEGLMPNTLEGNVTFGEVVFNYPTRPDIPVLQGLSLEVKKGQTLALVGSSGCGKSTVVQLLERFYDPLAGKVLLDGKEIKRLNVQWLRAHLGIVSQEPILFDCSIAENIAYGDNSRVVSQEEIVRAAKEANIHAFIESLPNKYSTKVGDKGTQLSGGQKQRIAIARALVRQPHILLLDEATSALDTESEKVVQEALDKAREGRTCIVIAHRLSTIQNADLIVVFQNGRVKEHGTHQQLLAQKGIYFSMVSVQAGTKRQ
smiles,measurement,setting,value
CCCNC(C)C(=O)Nc1ccccc1C (centres undefined),inclusion score,[1],2
same,period change,[2],-0.13 h (inactive)
same,fluorescence ratio (interference),[3],1 (inactive)
same,outcome,[4],inactive
Cc1ccc(S(=O)(=O)NC(=O)NN2CCCCCC2)cc1,fluorescence slope change,[5],5.1% (inactive)
same,inclusion score,[1],2
same,period change,[2],0.08 h (inactive)
same,fluorescence ratio (interference),[3],1 (inactive)
same,outcome,[4],inactive
CC[N+](C)(C)c1cccc(O)c1,fluorescence slope change,[5],82.5% (active)
same,inclusion score,[1],2
same,period change,[2],0.07 h (inactive)
same,fluorescence ratio (interference),[3],1 (inactive)
same,outcome,[4],inactive
OC(CCN1CCCCC1)(c1ccccc1)C1CCCCC1 (centres undefined),fluorescence slope change,[5],66% (active)
same,period change,[2],0 h (inactive)
same,fluorescence ratio (interference),[3],1 (inactive)
same,outcome,[4],inactive
CN(C)CCCN1c2ccccc2CCc2ccccc21,period change,[2],0.07 h (inactive)
same,fluorescence ratio (interference),[3],1 (inactive)
same,outcome,[4],inactive
CC(C)[N+](C)(CCOC(=O)C1c2ccccc2Oc2ccccc21)C(C)C,fluorescence slope change,[5],80.1% (active)
same,inclusion score,[1],2
same,period change,[2],0.06 h (inactive)
same,fluorescence ratio (interference),[3],1 (inactive)
same,outcome,[4],inactive
CN(C)CC/C=C1\c2ccccc2COc2ccccc21,fluorescence slope change,[5],109% (active)
same,period change,[2],0.025 h (inactive)
same,fluorescence ratio (interference),[3],1 (inactive)
same,outcome,[4],inactive
CC(=O)[C@H]1CC[C@H]2[C@@H]3C[C@H](C)C4=CC(=O)CC[C@]4(C)[C@H]3[C@@H](O)C[C@]12C,fluorescence slope change,[5],55.7% (active)
C[C@]12CCC(=O)C=C1CC[C@@H]1[C@@H]2[C@@H](O)C[C@@]2(C)[C@H]1CC[C@]2(O)C(=O)COC(=O)CCC(=O)O,period change,[2],-0.475 h (inactive)
C[C@H](CCC(=O)O)[C@H]1CC[C@H]2[C@@H]3C(=O)C[C@@H]4CC(=O)CC[C@]4(C)[C@H]3CC(=O)[C@]12C,fluorescence slope change,[5],97.9% (active)
same,z-score,[6],-0.00555 (inactive)
CC[C@H](C)C(=O)O[C@H]1C[C@H](O)C=C2C=C[C@H](C)[C@H](CC[C@@H](O)C[C@@H](O)CC(=O)O)[C@H]21,z-score,[6],0.492 (inactive)
same,remaining activity,[7],123% (inactive)
same,AC50,[8],23.5 µM (active)
same,outcome,[9],inactive
same,outcome,[10],inactive
same,outcome,[11],inactive
same,outcome,[12],inactive
same,outcome,[13],inactive
COc1ccc2cc(CCC(C)=O)ccc2c1,inclusion score,[1],2
CC(C)Oc1ccc2c(=O)c(-c3ccccc3)coc2c1,z-score,[6],0.0143 (inactive)
same,outcome,[8],inactive
same,outcome,[9],inactive
same,outcome,[14],inactive
same,outcome,[10],inactive
same,outcome,[15],inactive
same,outcome,[12],inactive
same,outcome,[13],inactive
CC(C)(C)NC[C@H](O)COc1nsnc1N1CCOCC1,remaining activity,[7],95.7% (inactive)
Cc1onc(-c2ccccc2)c1-c1ccc(S(N)(=O)=O)cc1,z-score,[6],0.865 (inactive)
same,outcome,[8],inactive
same,outcome,[11],inactive
same,outcome,[16],inactive
same,outcome,[12],inactive
same,outcome,[13],inactive
C[C@]12CCC(=O)C=C1CC[C@@H]1[C@@H]2C(=O)C[C@@]2(C)[C@H]1CC[C@]2(O)C(=O)CO,fluorescence slope change,[5],29.4% (inactive)
same,period change,[2],-0.215 h (inactive)
same,fluorescence ratio (interference),[3],1 (inactive)
same,z-score,[6],0.291 (inactive)
same,outcome,[4],inactive
OCCN1C[C@H](O)[C@@H](O)[C@H](O)[C@H]1CO,z-score,[6],-1.24 (inactive)
same,outcome,[8],inactive
same,outcome,[9],inactive
same,outcome,[14],inactive
same,outcome,[10],inactive
same,outcome,[16],inactive
same,outcome,[15],inactive
same,outcome,[12],inactive
same,outcome,[13],inactive
C[C@]12CCC(=O)C=C1CC[C@@H]1[C@@H]2[C@@H](O)C[C@@]2(C)[C@H]1CC[C@]2(O)C(=O)CO,period change,[2],-0.16 h (inactive)
same,fluorescence ratio (interference),[3],1 (inactive)
same,outcome,[8],inactive
same,outcome,[14],inactive
same,outcome,[11],inactive
same,outcome,[16],inactive
same,outcome,[15],inactive
same,outcome,[12],inactive
same,outcome,[13],inactive
same,SSMD,[17],2.5
same,cell count,[17],6980
same,plate-normalised HSF1 focus index,[17],1.13 (inactive)
same,outcome,[4],inactive
c1ccc(-c2ccc(C(c3ccccc3)n3ccnc3)cc2)cc1 (centres undefined),z-score,[6],-0.348 (inactive)
Cc1ccc(O)c([C@H](CCN(C(C)C)C(C)C)c2ccccc2)c1,z-score,[6],-0.0447 (inactive)
C[C@@H]1O[C@@H](OC[C@H]2O[C@@H](Oc3c(-c4ccc(O)c(O)c4)oc4cc(O)cc(O)c4c3=O)[C@H](O)[C@@H](O)[C@@H]2O)[C@H](O)[C@H](O)[C@H]1O,inclusion score,[1],2
same,z-score,[6],0.702 (inactive)
COc1ccc([C@@H]2Sc3ccccc3N(CCN(C)C)C(=O)[C@@H]2OC(C)=O)cc1,fluorescence slope change,[5],71.5% (active)
same,period change,[2],0.035 h (inactive)
same,fluorescence ratio (interference),[3],1.1 (inactive)
same,remaining activity,[7],113% (inactive)
same,outcome,[8],inactive
same,outcome,[11],inactive
same,outcome,[16],inactive
same,outcome,[12],inactive
same,outcome,[13],inactive
same,outcome,[4],inactive
Cn1c(=O)c2[nH]cnc2n(C)c1=O,fluorescence slope change,[5],7.6% (inactive) and 62.3% (active)
same,inclusion score,[1],1.5
same,period change,[2],0.14 h (inactive)
same,fluorescence ratio (interference),[3],0.9 (inactive)
same,outcome,[8],inactive
same,outcome,[9],inactive
same,outcome,[14],inactive
same,outcome,[10],inactive
same,outcome,[11],inactive
same,outcome,[16],inactive
same,outcome,[15],inactive
same,outcome,[12],inactive
same,outcome,[13],inactive
same,outcome,[4],inactive
same,inhibition,"[18]; at 0.5 µM, stronger effect = higher value",15.2% (inactive) and -21.4% (inactive) and -26.2% (inactive)
same,inhibition,"[18]; measured here: combination with BGB IC20, at 0.005 µM",-5.83% and -14.3% and -19.1%
same,inhibition,"[18]; measured here: combination with BGB IC40, at 0.005 µM",-32.6% and -34.3% and -25.4%
same,inhibition,"[18]; measured here: combination with BGB IC40, at 0.05 µM",-28.1% and -16.1% and -10.3%
same,inhibition,"[18]; measured here: combination with cisplatin, at 0.5 µM, stronger effect = higher value",57.5% and -49.4% and -30.2%
same,inhibition,"[18]; measured here: combination with cisplatin, at 5 µM, stronger effect = higher value",-12.8% and -12% and -12.6%
same,inhibition,"[19]; BGB IC20 combo, at 0.005 µM",-1.06% and -2.94% and -4.47%
same,inhibition,"[19]; BGB IC40 combo, at 0.005 µM",-42.4% and 6.67% and -13.1%
same,inhibition,"[19]; BGB IC40 combo, at 0.05 µM",-45.5% and -37.4% and -12%
same,inhibition,[19]; at 0.5 µM,-27.5% (inactive) and -16.4% (inactive) and -30.3% (inactive)
same,inhibition,"[19]; cisplatin combo, at 0.05 µM",-49.6% and -37.4% and -12%
same,inhibition,"[19]; cisplatin combo, at 0.5 µM",-29.5% and -23.4% and -59.1%
same,inhibition,"[19]; cisplatin combo, at 5 µM",-24.5% and 11.4% and -42.2%
same,inhibition,"[19]; measured here: 5 uM single agent, at 5 µM",-5.05% and -45.4% and 1.22%
Cc1cccc(Nc2ccncc2S(=O)(=O)NC(=O)NC(C)C)c1,z-score,[6],0.676 (inactive)
same,outcome,[9],inactive
same,outcome,[14],inactive
same,outcome,[10],inactive
same,outcome,[15],inactive
CC(=O)OCC[N+](C)(C)C,inclusion score,[1],2
Cc1cccc(CN2CCN(C(c3ccccc3)c3ccc(Cl)cc3)CC2)c1 (centres undefined),AC50,[8],23.5 µM (active)
same,AC50,[10],18.7 µM (active)
same,AC50,[11],20.9 µM (active)
same,AC50,[15],20.9 µM (active)
same,AC50,[12],16.6 µM (active)
same,IC50,[13],23.5 µM (active)
